# Compounds without any hit were thinned out: in the full panel of roughly 83,000, 20% have a hit.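 Plates (96-well) were seeded with cells, treated with compound at one concentration, and incubated for 48 hours before percent growth was determined.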 Values without a mark were called inactive. Calls of active or inactive are those of the source. How the source made its calls: active means growth percent below 10; inactive means the rest.
# Tested on: NCI-H23 lung
# Experiment: NCI-60 one-dose screen, 48 h (100 = growth as untreated, 0 = no growth, -100 = all killed)
# Conditions: 10 µM unless noted
row,SMILES,growth
1,CC(C)=CCCC(C)c1ccc(C)c2c1OCN(CC1CCNCC1)C2 (centres undefined),81.9%
2,COc1ccc(C2CC(c3ccc4c(c3)OCO4)=NN2C=O)cc1 (centres undefined),100%
3,COc1cc(-c2nc3sc4c(c3c(=O)[nH]2)CCCCCC4)cc(OC)c1OC,22.3%
4,O=C(C(=O)N1CCOCC1)c1cn(CCCn2cc(C(=O)C(=O)N3CCOCC3)c3ccccc32)c2ccccc12,113%
5,COc1ccc(/C=C2/SC(=Nc3c(C)nn(-c4ccccc4)c3N)NC2=O)cc1,38.3%
6,C/C(=C\CCc1ccoc1)CC/C=C(\C)CCCN1CCOCC1,46.2%
7,CO[C@H]1/C=C/O[C@@]2(C)Oc3c(C)c(O)c4c(O)c(c(/C=N/N5C(C)CN(Cc6ccc(C#N)cc6)CC5C)c(O)c4c3C2=O)NC(=O)/C(C)=C\C=C\[C@H](C)[C@H](O)[C@@H](C)[C@@H](O)[C@@H](C)[C@H](OC(C)=O)[C@@H]1C (some centres undefined),11.5%
8,CCOC(=O)CNC(=O)C1(NC(=O)CNC(=O)OCc2ccccc2)CCCC1,105%
9,COc1cnc2c(c1)C(=O)c1c-2n(CCCNC(C)C)c(=O)c2cc(F)ccc12,-39.9% (active)
10,Nc1ccc2c(c1Br)Cc1ccccc1-2,92%
11,O=C1OC2(c3ccccc31)c1ccccc1-c1ccccc12,89.6%
12,CCCCCCCCN(CCO)CCCCCCCC,103%
13,Nc1ccc2c(c1)C(=O)c1cc(Cl)c(Cl)cc1-2,88.8%
14,O=C(/C=C/c1cccc(Nc2ccnc3cc(Cl)ccc23)c1)c1ccc(Cl)cc1,45.9%

# Reference: PubChem BioAssay (NCI)
